Legend:
[1] = biological target: Serine/threonine-protein kinase MRCK alpha (Homo sapiens) (UniProt Q5VT25); conditions: at 0.1 µM
[2] = biological target: Serine/threonine-protein kinase MRCK alpha (Homo sapiens) (UniProt Q5VT25); conditions: at 1 µM
[3] = biological target: Serine/threonine-protein kinase MRCK beta (Homo sapiens) (UniProt Q9Y5S2); conditions: at 0.1 µM
[4] = biological target: Serine/threonine-protein kinase MRCK beta (Homo sapiens) (UniProt Q9Y5S2); conditions: at 1 µM
[5] = biological target: Ribosomal protein S6 kinase alpha-5 (Homo sapiens) (UniProt O75582); conditions: at 0.1 µM
Sequence of Ribosomal protein S6 kinase alpha-5 (Homo sapiens) (O75582 whole entry, looked up): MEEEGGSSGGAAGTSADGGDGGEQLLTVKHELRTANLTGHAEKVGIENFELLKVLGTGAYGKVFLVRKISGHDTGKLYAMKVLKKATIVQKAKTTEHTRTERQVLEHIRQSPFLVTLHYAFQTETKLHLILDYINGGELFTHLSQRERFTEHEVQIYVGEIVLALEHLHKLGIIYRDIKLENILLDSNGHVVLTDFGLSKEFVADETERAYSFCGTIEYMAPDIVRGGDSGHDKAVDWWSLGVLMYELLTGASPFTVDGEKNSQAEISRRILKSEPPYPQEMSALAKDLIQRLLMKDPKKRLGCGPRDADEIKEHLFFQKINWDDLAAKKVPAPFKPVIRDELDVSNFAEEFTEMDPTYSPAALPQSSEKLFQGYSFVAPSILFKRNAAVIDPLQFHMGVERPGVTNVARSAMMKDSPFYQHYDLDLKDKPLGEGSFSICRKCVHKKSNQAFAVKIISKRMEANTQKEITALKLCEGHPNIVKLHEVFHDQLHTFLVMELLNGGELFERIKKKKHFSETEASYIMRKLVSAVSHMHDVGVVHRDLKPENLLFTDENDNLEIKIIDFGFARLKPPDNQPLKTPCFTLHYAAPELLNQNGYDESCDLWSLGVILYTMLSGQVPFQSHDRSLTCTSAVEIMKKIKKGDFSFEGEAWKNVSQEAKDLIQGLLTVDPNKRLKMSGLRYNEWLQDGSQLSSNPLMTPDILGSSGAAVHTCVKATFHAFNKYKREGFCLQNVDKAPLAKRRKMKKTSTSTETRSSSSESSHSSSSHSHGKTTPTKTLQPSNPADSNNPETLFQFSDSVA

[6] = biological target: Ribosomal protein S6 kinase alpha-5 (Homo sapiens) (UniProt O75582); conditions: at 1 µM
[7] = biological target: Ribosomal protein S6 kinase alpha-4 (Homo sapiens) (UniProt O75676); conditions: at 0.1 µM
[8] = biological target: Ribosomal protein S6 kinase alpha-4 (Homo sapiens) (UniProt O75676); conditions: at 1 µM
[9] = biological target: Ribosomal protein S6 kinase beta-1 (Homo sapiens) (UniProt P23443); conditions: at 0.1 µM
Sequence of Ribosomal protein S6 kinase beta-1 (Homo sapiens) (P23443 whole entry, looked up): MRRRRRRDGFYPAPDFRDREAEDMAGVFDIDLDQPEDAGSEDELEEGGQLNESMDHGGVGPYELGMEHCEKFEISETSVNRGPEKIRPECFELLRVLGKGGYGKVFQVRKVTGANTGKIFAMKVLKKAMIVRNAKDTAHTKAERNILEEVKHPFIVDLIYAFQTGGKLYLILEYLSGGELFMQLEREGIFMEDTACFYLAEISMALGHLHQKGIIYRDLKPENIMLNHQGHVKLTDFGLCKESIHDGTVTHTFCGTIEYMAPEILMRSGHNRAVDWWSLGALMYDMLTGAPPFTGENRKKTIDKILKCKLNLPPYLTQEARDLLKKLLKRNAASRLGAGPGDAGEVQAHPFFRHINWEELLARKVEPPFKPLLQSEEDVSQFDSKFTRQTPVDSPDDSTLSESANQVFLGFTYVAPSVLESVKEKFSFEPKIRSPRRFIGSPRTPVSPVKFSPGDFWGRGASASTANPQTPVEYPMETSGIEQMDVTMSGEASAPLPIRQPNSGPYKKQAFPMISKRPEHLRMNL

[10] = biological target: Ribosomal protein S6 kinase beta-1 (Homo sapiens) (UniProt P23443); conditions: at 1 µM

Sequence of Serine/threonine-protein kinase MRCK beta (Homo sapiens) (Q9Y5S2 whole entry): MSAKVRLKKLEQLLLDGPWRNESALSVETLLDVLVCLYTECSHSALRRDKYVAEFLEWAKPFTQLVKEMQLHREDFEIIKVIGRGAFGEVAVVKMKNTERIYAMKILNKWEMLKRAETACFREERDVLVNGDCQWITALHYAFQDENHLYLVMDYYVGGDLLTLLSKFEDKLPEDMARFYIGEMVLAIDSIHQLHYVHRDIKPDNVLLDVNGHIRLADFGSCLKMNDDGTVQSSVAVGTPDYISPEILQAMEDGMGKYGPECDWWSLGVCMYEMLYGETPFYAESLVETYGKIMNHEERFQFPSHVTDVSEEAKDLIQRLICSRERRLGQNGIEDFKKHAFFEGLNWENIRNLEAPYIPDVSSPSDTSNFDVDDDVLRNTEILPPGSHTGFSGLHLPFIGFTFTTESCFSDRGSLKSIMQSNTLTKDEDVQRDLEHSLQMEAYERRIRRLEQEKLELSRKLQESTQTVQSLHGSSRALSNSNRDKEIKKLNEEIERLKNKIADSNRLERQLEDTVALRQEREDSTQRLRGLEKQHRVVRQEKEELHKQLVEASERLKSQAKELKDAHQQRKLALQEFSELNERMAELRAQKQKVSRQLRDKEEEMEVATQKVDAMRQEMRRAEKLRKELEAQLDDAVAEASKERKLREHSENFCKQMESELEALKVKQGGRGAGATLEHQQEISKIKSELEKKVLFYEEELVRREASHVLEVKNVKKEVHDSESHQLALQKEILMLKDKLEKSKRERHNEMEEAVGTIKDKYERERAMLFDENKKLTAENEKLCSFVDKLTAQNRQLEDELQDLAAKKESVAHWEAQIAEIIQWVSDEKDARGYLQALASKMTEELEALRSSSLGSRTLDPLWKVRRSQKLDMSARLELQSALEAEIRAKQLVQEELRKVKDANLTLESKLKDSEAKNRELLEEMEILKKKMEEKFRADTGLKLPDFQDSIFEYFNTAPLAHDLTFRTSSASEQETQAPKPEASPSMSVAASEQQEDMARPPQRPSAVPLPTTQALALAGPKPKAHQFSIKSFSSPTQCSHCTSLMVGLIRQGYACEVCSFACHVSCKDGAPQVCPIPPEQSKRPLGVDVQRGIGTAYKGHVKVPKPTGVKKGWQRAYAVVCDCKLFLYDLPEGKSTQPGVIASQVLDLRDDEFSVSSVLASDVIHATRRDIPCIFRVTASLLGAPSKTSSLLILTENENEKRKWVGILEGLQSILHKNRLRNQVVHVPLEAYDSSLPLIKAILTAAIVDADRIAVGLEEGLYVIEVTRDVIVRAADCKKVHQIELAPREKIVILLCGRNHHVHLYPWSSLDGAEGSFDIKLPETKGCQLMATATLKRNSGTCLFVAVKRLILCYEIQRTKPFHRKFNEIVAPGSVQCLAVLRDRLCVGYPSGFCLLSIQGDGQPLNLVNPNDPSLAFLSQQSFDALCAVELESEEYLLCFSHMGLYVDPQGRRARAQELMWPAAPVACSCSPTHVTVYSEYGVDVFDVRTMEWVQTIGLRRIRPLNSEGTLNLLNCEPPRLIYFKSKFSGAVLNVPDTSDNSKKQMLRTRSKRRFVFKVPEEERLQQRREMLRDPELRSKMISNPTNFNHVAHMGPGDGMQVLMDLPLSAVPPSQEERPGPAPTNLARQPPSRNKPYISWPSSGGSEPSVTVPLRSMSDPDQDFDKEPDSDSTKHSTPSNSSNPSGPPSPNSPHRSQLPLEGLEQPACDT
Sequence of Serine/threonine-protein kinase MRCK alpha (Homo sapiens) (Q5VT25 whole entry): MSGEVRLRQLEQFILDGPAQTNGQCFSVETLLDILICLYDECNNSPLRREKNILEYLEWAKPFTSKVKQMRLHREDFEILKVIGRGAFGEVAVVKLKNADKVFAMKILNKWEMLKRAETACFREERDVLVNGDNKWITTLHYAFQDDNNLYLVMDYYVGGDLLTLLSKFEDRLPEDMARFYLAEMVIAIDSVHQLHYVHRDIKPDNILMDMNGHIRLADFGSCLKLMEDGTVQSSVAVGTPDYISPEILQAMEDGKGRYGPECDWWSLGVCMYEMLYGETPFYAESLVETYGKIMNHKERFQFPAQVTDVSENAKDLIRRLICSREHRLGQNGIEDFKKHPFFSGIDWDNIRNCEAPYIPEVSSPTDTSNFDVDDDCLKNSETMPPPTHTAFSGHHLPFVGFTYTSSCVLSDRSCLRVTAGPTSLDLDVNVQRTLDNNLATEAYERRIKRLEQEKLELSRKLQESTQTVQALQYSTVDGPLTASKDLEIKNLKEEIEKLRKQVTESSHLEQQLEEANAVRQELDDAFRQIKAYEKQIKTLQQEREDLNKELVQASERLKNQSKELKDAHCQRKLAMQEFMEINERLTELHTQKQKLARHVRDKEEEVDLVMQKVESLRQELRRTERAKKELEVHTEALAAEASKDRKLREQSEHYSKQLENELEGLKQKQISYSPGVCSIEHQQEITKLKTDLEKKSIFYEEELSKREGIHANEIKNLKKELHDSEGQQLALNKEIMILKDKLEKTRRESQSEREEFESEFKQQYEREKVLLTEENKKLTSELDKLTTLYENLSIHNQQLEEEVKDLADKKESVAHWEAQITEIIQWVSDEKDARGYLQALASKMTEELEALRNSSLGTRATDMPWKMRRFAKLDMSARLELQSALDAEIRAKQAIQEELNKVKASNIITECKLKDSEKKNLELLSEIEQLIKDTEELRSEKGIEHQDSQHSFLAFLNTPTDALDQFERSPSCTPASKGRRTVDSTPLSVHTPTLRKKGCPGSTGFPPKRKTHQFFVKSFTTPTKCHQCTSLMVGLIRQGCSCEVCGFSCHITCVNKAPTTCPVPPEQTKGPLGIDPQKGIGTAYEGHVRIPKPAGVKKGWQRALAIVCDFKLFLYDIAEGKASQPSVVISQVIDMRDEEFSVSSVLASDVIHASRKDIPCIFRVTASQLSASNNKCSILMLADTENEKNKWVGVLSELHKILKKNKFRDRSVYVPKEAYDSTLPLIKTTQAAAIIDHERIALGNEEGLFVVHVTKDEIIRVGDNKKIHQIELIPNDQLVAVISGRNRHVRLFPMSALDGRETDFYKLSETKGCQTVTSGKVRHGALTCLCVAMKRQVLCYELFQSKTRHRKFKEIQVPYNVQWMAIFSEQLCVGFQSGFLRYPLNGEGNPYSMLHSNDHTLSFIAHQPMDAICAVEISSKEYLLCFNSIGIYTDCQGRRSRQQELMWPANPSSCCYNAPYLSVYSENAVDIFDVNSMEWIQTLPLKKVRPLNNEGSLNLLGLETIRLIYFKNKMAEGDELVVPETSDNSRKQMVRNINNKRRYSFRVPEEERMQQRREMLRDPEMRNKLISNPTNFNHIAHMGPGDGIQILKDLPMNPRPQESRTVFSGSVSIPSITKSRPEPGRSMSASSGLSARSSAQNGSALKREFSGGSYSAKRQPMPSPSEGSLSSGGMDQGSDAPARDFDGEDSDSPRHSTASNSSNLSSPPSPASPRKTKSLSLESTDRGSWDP

Row | SMILES | inhibition [1] [%] | inhibition [2] [%] | inhibition [3] [%] | inhibition [4] [%] | inhibition [5] [%] | inhibition [6] [%] | inhibition [7] [%] | inhibition [8] [%] | inhibition [9] [%] | inhibition [10] [%]
1 | COc1ccc(-c2nn3ncccc3c2-c2ccnc(Nc3ccc(F)c(F)c3)n2)cc1 | 0.67 | 4.1 | -0.01 | -0.11 | 3.92 | 6.45 | 3.37 | 4.5 | 1.91 | 2.58
2 | Cc1cc(O)cc(C)c1/C=C/c1cncc(C(N)=O)c1 | 0.25 | 0.43 | 1.39 | 1.02 | 1.68 | 2.9 | 1.67 | 2.18 | 1.07 | 0.31
3 | CN(C)CCNC(=O)Nc1ccc(N(C)c2ccnc(Nc3ccc(CS(C)(=O)=O)cc3)n2)cc1 | -0.24 | -0.69 | 1.09 | 2.25 | 3.26 | 3.31 | 3.22 | 4.32 | 1.72 | 1.94
4 | COC(=O)Nc1nc2ccc(Oc3ccc(NC(=O)Nc4cc(C(F)(F)F)ccc4F)cc3)cc2s1 | -0.38 | -1.54 | 0.73 | 1.68 | 0.52 | 0.93 | 1.67 | 2.86 | 6.33 | 23.2
5 | COc1cc2c(cc1Nc1nc(Nc3cccc(F)c3C(N)=O)c3cc[nH]c3n1)N(C(=O)CN1CCN(C(C)C)CC1)CC2 | 6.36 | 5.12 | 0.17 | 2.33 | 1.4 | 3.93 | 1.44 | 3.9 | 2.23 | 2.83
6 | FC(F)(F)CNc1nccc(-c2cnn3ncccc23)n1 | -2.84 | -3.89 | -0.09 | -0.68 | 1.98 | 1.09 | 2.33 | 1.58 | 0.49 | 0.86
7 | CC1=C(C(=O)Nc2ccc3[nH]nc(C)c3c2)C(c2ccc(C(F)(F)F)cc2)CC(=O)N1 (stereo not given) | 1.9 | 17.1 | 5.5 | 37.4 | 6.02 | 28.8 | 1.31 | 11.5 | 1.6 | 9.4
8 | COc1c(C(N)=O)cc(-c2ccc(Cl)cc2)cc1-c1ccc(S(N)(=O)=O)cc1 | 5.11 | 4.98 | -0.26 | 2.36 | 2.38 | 3.81 | 3.65 | 5.79 | 3.07 | 4.29
9 | NS(=O)(=O)c1ccc(N/N=C2\C(=O)Nc3cccc(CCc4ccncc4)c32)cc1 | -0.78 | -0.69 | 0.54 | 0.31 | -0.75 | -0.48 | 0.37 | 2.61 | 0.08 | -0.48
10 | CS(=O)(=O)Nc1ccc(-c2ccc3c(NC(=O)C4CC4)n[nH]c3c2)cc1 | -0.45 | -1.86 | -0.12 | 1.45 | 3.35 | 5.67 | -1 | 3.37 | 2.17 | 2.83
11 | Cc1c2ccc(N(C)c3ccnc(Nc4cccc(S(N)(=O)=O)c4)n3)cc2nn1C | -0.27 | 0.18 | 0.8 | 0.18 | 2.9 | 1.29 | 2.14 | 5.76 | 2.59 | 2.64
12 | O=C(O[C@H]1CN[C@H](C#Cc2cc3ncnc(Nc4ccc5c(cnn5Cc5ccccc5)c4)c3s2)C1)N1CCOCC1 | 0.53 | -6.83 | -0.65 | -2.08 | -1.78 | -2.26 | 0.14 | -0.97 | -0.07 | -1.65
13 | O=C(O[C@H]1CN[C@H](C#Cc2cc3ncnc(Nc4ccc5c(ccn5Cc5cc(F)ccc5F)c4)c3s2)C1)N1CCOCC1 | -0.29 | -1.5 | 1.19 | 1.68 | -1.77 | -0.4 | 2.95 | 4.34 | 1.82 | 1.74
14 | CC(C)c1ccc(-c2cc(-c3c[nH]nc3-c3ccccn3)ccn2)cc1 | -0.14 | -0.28 | -0.59 | 2.06 | 1.59 | 1.63 | 1.53 | 2.87 | 0.17 | -0.41
15 | COc1cccc(Nc2nccc(-c3cnn4ncccc34)n2)c1 | 0.93 | -0.24 | -1.65 | -1.51 | 1.02 | 4.32 | 1.62 | 10.5 | 2.02 | 3.93
